PubChem BioAssay (EPA / NIEHS)
Inconclusive results are not listed. Activity calls are given as the source filed them. How the source made its calls, unless noted: active means hit-call score of the fitted dose curve at least 0.9, where 1 is the maximum; inconclusive means response in the unintended direction; inactive means score below 0.9.

How the values were obtained:
[1] = biological target: Glucocorticoid receptor (Homo sapiens) (UniProt P04150); experiment: ATG_GR_TRANS: Attagene TRANS-FACTORIAL HepG2 Assay for human Glucocorticoid Receptor (GR) (AID 2282978); settings: HepG2 Attagene TRANS GR reporter, mRNA transcription;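 further: activators score as hits since higher reporter transcript over DMSO is fitted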
Sequence of Glucocorticoid receptor (Homo sapiens) (P04150 whole entry, looked up, the tested form may be a part): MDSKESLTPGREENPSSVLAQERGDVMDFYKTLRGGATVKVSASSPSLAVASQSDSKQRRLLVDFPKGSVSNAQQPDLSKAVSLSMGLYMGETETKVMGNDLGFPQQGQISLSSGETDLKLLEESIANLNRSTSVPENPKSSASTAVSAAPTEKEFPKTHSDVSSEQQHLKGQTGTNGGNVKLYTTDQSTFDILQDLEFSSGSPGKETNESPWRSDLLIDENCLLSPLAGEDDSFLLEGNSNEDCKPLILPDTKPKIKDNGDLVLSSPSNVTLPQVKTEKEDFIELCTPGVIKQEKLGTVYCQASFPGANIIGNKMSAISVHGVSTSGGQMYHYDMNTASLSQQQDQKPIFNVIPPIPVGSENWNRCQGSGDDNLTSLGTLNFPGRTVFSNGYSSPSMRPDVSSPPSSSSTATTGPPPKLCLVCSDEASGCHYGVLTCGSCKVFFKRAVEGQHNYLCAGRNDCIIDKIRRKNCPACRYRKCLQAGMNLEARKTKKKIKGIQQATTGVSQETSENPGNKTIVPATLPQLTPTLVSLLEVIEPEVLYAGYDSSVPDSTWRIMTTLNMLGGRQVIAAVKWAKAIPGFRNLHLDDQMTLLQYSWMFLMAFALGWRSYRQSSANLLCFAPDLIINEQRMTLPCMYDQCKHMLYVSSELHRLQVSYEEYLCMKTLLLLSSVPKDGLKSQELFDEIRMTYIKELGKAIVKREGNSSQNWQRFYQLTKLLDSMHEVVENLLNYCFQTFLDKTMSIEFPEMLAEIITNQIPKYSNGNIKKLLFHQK
Summary of the method: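 HepG2 cells transiently transfected with multiplexed reporter units in which chimeric NR-GAL4 proteins drive GAL4-UAS reporters; 24 h compound exposure. Reporter mRNA measured by RT-PCR, 6-FAM labelling, HpaI digestion and capillary electrophoresis; gain-of-signal fitted versus DMSO.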

[2] = biological target: Bile acid receptor (Homo sapiens) (UniProt Q96RI1); experiment: ATG_FXR_TRANS: Attagene TRANS-FACTORIAL HepG2 Assay for Farnesoid X Receptor (FXR) (AID 2282979); settings: HepG2 Attagene TRANS FXR-GAL4 reporter transcription;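 further: hits raise reporter mRNA above DMSO so AC50 marks FXR activation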
Sequence of Bile acid receptor (Homo sapiens) (Q96RI1 whole entry, looked up, the tested form may be a part): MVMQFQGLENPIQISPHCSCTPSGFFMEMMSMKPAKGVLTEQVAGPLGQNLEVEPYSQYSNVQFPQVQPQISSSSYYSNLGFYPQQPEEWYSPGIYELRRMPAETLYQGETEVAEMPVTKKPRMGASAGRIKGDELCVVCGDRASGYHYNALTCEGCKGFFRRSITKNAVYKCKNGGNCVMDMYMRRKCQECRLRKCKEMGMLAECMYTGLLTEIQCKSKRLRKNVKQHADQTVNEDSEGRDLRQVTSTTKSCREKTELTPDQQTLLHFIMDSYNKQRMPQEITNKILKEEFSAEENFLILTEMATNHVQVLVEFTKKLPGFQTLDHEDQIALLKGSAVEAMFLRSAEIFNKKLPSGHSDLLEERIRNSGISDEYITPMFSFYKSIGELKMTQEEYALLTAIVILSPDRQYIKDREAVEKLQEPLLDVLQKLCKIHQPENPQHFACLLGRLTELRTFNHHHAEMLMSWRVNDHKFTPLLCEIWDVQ
Summary of the method: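 Read-out: fluorescent reporter transcripts quantified by capillary electrophoresis after RT-PCR of total RNA. Source cells were HepG2 transiently carrying chimeric NR-GAL4 plus GAL4-UAS reporter units, dosed 24 h. Activity fitted upward relative to DMSO baseline.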

[3] = biological target: Oxysterols receptor LXR-alpha (Homo sapiens) (UniProt Q13133); experiment: ATG_LXRa_TRANS: Attagene TRANS-FACTORIAL HepG2 Assay for human Liver X Receptor alpha (LXRa) (AID 2282980); settings: HepG2 Attagene TRANS reporter, LXRa transactivation
Sequence of Oxysterols receptor LXR-alpha (Homo sapiens) (Q13133 whole entry, looked up, the tested form may be a part): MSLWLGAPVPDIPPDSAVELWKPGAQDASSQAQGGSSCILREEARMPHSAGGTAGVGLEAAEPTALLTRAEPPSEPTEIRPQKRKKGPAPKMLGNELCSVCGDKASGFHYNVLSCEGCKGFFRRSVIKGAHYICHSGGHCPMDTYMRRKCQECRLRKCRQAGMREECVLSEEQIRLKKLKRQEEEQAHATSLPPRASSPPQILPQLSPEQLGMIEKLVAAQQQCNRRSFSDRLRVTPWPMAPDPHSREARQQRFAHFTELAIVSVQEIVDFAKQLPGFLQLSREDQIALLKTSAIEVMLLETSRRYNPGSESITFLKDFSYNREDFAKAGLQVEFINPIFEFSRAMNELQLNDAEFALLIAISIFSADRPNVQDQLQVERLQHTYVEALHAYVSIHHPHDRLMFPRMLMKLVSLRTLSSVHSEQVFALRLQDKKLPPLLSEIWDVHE
Summary of the method: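 Read-out: reporter transcript levels by RT-PCR plus capillary electrophoresis, fluorescence intensity. Transiently transfected HepG2, exogenous NR-GAL4 chimera, GAL4-UAS reporters; 24 h compound exposure. Activity = increase over DMSO negative control.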

[4] = biological target: Oxysterols receptor LXR-beta (Homo sapiens) (UniProt P55055); experiment: ATG_LXRb_TRANS: Attagene TRANS-FACTORIAL HepG2 Assay for human Liver X Receptor beta (LXRb) (AID 2282981); settings: HepG2 Attagene TRANS GAL4-LXRb reporter, mRNA
Sequence of Oxysterols receptor LXR-beta (Homo sapiens) (P55055 whole entry, looked up, the tested form may be a part): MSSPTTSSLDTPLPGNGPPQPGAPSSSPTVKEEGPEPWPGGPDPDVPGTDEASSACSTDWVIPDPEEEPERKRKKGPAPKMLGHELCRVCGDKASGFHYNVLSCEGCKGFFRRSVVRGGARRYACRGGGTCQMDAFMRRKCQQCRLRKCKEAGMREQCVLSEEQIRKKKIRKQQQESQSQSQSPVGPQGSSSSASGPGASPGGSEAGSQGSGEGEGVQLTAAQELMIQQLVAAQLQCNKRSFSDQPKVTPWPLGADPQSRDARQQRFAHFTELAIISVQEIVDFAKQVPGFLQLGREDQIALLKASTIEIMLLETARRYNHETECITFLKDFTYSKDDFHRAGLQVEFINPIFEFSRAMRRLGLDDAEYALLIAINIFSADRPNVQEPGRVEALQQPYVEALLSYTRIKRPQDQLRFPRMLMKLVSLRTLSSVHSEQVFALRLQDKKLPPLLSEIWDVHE
Summary of the method: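 After 24 h of chemical treatment, transfected HepG2 cells yield total RNA; reporter cDNA is PCR-amplified, FAM-labelled, HpaI-cut and run on capillary electrophoresis. Signal reflects chimeric LXRb-Gal4 activity on GAL4-UAS reporters.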

[5] = biological target: Hepatocyte nuclear factor 4-alpha (Homo sapiens) (UniProt P41235); experiment: ATG_HNF4a_TRANS: Attagene TRANS-FACTORIAL HepG2 Assay for human Hepatocyte Nuclear Factor 4 alpha (HNF4a) (AID 2282982); settings: HepG2 HNF4a transactivation reporter, mRNA readout
Sequence of Hepatocyte nuclear factor 4-alpha (Homo sapiens) (P41235 whole entry, looked up): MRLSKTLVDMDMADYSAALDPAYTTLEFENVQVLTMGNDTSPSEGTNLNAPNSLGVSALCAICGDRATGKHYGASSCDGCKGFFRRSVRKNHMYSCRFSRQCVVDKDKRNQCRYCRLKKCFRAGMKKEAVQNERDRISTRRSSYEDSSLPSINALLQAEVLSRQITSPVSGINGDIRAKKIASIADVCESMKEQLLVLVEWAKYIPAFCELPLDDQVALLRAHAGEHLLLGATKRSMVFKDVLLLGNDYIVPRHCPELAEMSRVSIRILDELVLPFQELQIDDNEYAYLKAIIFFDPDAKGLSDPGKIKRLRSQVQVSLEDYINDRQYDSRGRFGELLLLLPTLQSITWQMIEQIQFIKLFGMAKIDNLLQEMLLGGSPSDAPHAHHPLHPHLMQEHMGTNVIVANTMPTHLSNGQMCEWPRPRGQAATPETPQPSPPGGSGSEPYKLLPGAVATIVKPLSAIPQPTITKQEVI
Summary of the method: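 Multiplexed reporter assay: transfected HepG2, 24 h exposure, total RNA → oligo(dT) RT → PCR → 6-FAM extension → HpaI digest → CE fluorescence. DMSO = negative control.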

[6] = ATG_M_06_TRANS: Attagene TRANS-FACTORIAL HepG2 Assay for M06 Transcription Factor (Internal Marker) (AID 2282983); settings: HepG2 Attagene TRANS M06 internal marker reporter
Summary of the method: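 Read-out: fluorescent reporter cDNA fragments resolved by capillary electrophoresis after RT-PCR and HpaI cut. Source cells were HepG2 carrying transfected multi-reporter GAL4 constructs, dosed 24 h. Increase over DMSO control analysed.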

[7] = ATG_M_32_TRANS: Attagene TRANS-FACTORIAL HepG2 Assay for M32 Transcription Factor (Internal Marker) (AID 2282984); settings: HepG2 Attagene TRANS M32 internal marker reporter;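 further: transcript level of a background control reporter unit measured by RT-PCR and capillary electrophoresis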
Summary of the method: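 Cell-based TRANS-format assay in HepG2: exogenous chimeric GAL4 reporter units transiently expressed, compounds applied 24 h. Reporter mRNA detected by RT-PCR plus capillary electrophoresis; this readout is an internal background marker.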

[8] = biological target: Nuclear receptor subfamily 4 group A member 2 (Homo sapiens) (UniProt P43354); experiment: ATG_NURR1_TRANS: Attagene TRANS-FACTORIAL HepG2 Assay for human Nuclear Receptor Related Protein 1 (NURR1) (AID 2282985); settings: HepG2 Attagene TRANS reporter, mRNA readout
Sequence of Nuclear receptor subfamily 4 group A member 2 (Homo sapiens) (P43354 whole entry, looked up, the tested form may be a part): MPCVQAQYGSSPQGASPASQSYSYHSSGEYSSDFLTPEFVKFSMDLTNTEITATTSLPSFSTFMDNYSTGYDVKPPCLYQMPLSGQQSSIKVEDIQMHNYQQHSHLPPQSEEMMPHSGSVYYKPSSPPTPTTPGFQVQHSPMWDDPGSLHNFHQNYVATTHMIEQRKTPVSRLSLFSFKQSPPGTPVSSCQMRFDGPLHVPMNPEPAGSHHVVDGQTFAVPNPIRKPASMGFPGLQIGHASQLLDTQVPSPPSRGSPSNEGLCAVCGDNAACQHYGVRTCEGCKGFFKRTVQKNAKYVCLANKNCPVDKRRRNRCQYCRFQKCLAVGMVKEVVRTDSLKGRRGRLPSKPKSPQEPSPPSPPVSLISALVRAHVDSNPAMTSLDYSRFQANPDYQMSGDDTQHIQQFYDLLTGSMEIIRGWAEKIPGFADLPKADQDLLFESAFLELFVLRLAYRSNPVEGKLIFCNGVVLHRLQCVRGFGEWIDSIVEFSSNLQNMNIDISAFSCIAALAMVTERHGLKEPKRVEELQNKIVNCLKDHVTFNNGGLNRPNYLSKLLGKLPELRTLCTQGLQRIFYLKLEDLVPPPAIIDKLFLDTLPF
Summary of the method: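 Measures transcriptional activation by an exogenous NR-Gal4 chimera in transfected HepG2 liver cells. After 24 h, reporter RNA is reverse-transcribed, amplified and resolved by capillary electrophoresis; DMSO defines baseline.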

[9] = biological target: Transcriptional activator Myb (Homo sapiens) (UniProt P10242); experiment: ATG_Myb_CIS: Attagene CIS-FACTORIAL HepG2 Assay for human Myeloblastosis (Myb) Proto-Oncogene Transcription Factor (AID 2282986; active means hit-call score of the fitted dose curve at least 0.9, where 1 is the maximum; inactive means score below 0.9); settings: HepG2 Attagene CIS-FACTORIAL Myb reporter transcription; actives raise or lower the signal
Sequence of Transcriptional activator Myb (Homo sapiens) (P10242 whole entry, looked up): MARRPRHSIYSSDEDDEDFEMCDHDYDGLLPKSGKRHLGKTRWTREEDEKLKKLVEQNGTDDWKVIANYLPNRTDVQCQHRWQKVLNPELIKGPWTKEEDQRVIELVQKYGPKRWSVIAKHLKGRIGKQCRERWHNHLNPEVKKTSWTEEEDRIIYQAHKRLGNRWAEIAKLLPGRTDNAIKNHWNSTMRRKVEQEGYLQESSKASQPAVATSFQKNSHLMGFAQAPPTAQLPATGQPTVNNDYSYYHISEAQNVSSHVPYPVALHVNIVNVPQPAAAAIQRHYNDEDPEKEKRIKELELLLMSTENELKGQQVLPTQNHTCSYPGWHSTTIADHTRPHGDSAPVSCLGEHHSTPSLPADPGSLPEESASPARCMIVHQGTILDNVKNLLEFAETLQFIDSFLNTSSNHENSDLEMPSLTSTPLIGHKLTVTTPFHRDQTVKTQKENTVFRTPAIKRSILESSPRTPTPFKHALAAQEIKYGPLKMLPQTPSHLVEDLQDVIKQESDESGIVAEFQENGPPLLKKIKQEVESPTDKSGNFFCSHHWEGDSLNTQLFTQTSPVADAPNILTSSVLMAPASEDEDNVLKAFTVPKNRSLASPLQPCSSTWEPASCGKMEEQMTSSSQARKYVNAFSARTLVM
Summary of the method: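 HepG2 cells were transiently transfected with cis-regulated multiple reporter transcription units reflecting endogenous Myb activity, then exposed to compound for 24 hours. Reporter mRNA was measured by RT-PCR with capillary electrophoresis; bidirectional fitting versus DMSO baseline.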

[10] = biological target: Estrogen-related receptor gamma (Homo sapiens) (UniProt P62508); experiment: ATG_ERRg_TRANS: Attagene TRANS-FACTORIAL HepG2 Assay for human Estrogen-Related Receptor gamma (ERRg) (AID 2282977); settings: HepG2 Attagene TRANS reporter, ERRg transactivation;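 further: hits increase reporter signal over DMSO so potencies reflect activators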
Sequence of Estrogen-related receptor gamma (Homo sapiens) (P62508 whole entry, looked up, the tested form may be a part): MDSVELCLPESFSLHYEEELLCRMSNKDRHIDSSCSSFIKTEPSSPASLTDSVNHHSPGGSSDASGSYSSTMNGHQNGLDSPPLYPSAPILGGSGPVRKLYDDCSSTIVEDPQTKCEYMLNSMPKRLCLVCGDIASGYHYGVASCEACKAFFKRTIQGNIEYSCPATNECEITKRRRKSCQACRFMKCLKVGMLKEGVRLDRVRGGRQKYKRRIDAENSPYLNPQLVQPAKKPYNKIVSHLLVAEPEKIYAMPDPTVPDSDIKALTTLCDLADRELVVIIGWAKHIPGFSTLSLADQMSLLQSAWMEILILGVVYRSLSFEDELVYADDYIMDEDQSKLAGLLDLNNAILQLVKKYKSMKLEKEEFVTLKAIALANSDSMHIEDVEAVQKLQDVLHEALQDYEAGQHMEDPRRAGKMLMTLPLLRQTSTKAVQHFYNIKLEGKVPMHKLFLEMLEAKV
Summary of the method: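 Exogenous NR-Gal4 chimera activity was assessed in HepG2 cells bearing transfected GAL4-UAS reporters. After 24 h dosing, total RNA underwent RT-PCR, fluorescent primer extension and HpaI digestion before capillary electrophoresis, with gain of signal scored against DMSO.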

SMILES: C[C@]12CC[C@H]3C(=CCc4cc(O)ccc43)[C@@H]1CCC2=O
- outcome [1]: inactive
- outcome [2]: inactive
- outcome [3]: inactive
- outcome [4]: inactive
- outcome [5]: inactive
- outcome [6]: inactive
- outcome [7]: inactive
- outcome [8]: inactive
- outcome [9]: inactive

SMILES: C=CC(=O)OCC(F)(F)C(F)(F)C(F)(F)COC(=O)C=C
- outcome [10]: inactive
- outcome [1]: inactive
- outcome [2]: inactive
- outcome [4]: inactive
- outcome [5]: inactive
- outcome [6]: inactive
- outcome [8]: inactive
- outcome [9]: inactive

SMILES: Cc1ccc(O)c(-n2nc3ccccc3n2)c1
- outcome [10]: inactive
- outcome [1]: inactive
- outcome [2]: inactive
- outcome [3]: inactive
- outcome [4]: inactive
- outcome [6]: inactive
- outcome [7]: inactive
- outcome [9]: inactive

SMILES: Oc1ccc2c(c1)CCC2
- outcome [10]: inactive
- outcome [2]: inactive
- outcome [4]: inactive
- outcome [5]: inactive
- outcome [6]: inactive
- outcome [7]: inactive
- outcome [9]: inactive

SMILES: CCOC(=O)CCC(C)=O
- outcome [10]: inactive
- outcome [2]: inactive
- outcome [3]: inactive
- outcome [4]: inactive
- outcome [7]: inactive
- outcome [9]: inactive

SMILES: CCOC(=O)CC(=O)C(F)(F)C(F)(F)F
- outcome [10]: inactive
- outcome [1]: inactive
- outcome [2]: inactive
- outcome [3]: inactive
- outcome [4]: inactive
- outcome [5]: inactive
- outcome [8]: inactive
- outcome [9]: inactive

SMILES: Nc1c(Br)cc([N+](=O)[O-])cc1Br
- outcome [10]: inactive
- outcome [1]: inactive
- outcome [2]: inactive
- outcome [3]: inactive
- outcome [5]: inactive
- outcome [6]: inactive
- outcome [7]: inactive
- outcome [9]: inactive

SMILES: CO[Si](C)(CCC(F)(F)C(F)(F)C(F)(F)C(F)(F)C(F)(F)C(F)(F)F)OC
- outcome [10]: inactive
- outcome [2]: inactive
- outcome [4]: inactive
- outcome [5]: inactive
- outcome [7]: inactive
- outcome [9]: inactive

SMILES: CCC(=O)OC(C)c1ccccc1 (stereo not given)
- outcome [10]: inactive
- outcome [2]: inactive
- outcome [4]: inactive
- outcome [5]: inactive
- outcome [6]: inactive
- outcome [7]: inactive
- outcome [8]: inactive
- outcome [9]: inactive

SMILES: O=C(O)CCC(F)(F)C(F)(F)C(F)(F)F
- outcome [10]: inactive
- outcome [2]: inactive
- outcome [3]: inactive
- outcome [4]: inactive
- outcome [5]: inactive
- outcome [6]: inactive
- outcome [7]: inactive
- outcome [8]: inactive
- outcome [9]: inactive

SMILES: CCCCCCCC/C=C\CCCCCCCC(=O)OCC(O)CO (stereo not given)
- outcome [10]: inactive
- outcome [1]: inactive
- outcome [2]: inactive
- outcome [6]: inactive
- outcome [7]: inactive
- outcome [8]: inactive
- outcome [9]: inactive

SMILES: O=C(Cl)C(F)(F)C(F)(F)C(F)(F)C(F)(F)C(F)(F)C(F)(F)F
- outcome [1]: inactive
- outcome [2]: inactive
- outcome [3]: inactive
- outcome [4]: inactive
- outcome [5]: inactive
- outcome [6]: inactive
- outcome [7]: inactive
- outcome [8]: inactive
- outcome [9]: inactive

SMILES: CCCCCCCCCCCC(=O)Cl
- outcome [1]: inactive
- outcome [2]: inactive
- outcome [4]: inactive
- outcome [5]: inactive
- outcome [6]: inactive
- outcome [7]: inactive
- AC50 [8]: 67.6 µM (active)
- outcome [9]: inactive

SMILES: C=CC(=O)OCC(F)(F)C(F)(F)C(F)(F)C(F)(F)C(F)(F)C(F)(F)C(F)(F)C(F)F
- outcome [1]: inactive
- outcome [2]: inactive
- outcome [3]: inactive
- outcome [4]: inactive
- outcome [6]: inactive
- outcome [7]: inactive
- outcome [8]: inactive
- outcome [9]: inactive

SMILES: CC(C)(C)c1cc(CCC(=O)NCCCCCCNC(=O)CCc2cc(C(C)(C)C)c(O)c(C(C)(C)C)c2)cc(C(C)(C)C)c1O
- outcome [1]: inactive
- outcome [2]: inactive
- outcome [3]: inactive
- outcome [4]: inactive
- outcome [5]: inactive
- outcome [6]: inactive
- outcome [8]: inactive
- outcome [9]: inactive

SMILES: O=C(O)CCC(F)(F)C(F)(F)C(F)(F)C(F)(F)C(F)(F)C(F)(F)C(F)(F)F
- outcome [1]: inactive
- outcome [2]: inactive
- outcome [3]: inactive
- outcome [7]: inactive
- outcome [8]: inactive
- outcome [9]: inactive

SMILES: CC(C)C(=O)OCc1ccccc1
- outcome [1]: inactive
- outcome [2]: inactive
- outcome [3]: inactive
- outcome [7]: inactive
- outcome [9]: inactive

SMILES: O=C1C=CC(=O)N1c1ccc(Cc2ccc(N3C(=O)C=CC3=O)cc2)cc1
- outcome [1]: inactive
- outcome [2]: inactive
- outcome [3]: inactive
- outcome [5]: inactive
- outcome [8]: inactive
- outcome [9]: inactive

SMILES: NCC(F)(F)C(F)(F)C(F)(F)C(F)(F)C(F)(F)C(F)(F)C(F)(F)C(F)(F)F
- outcome [1]: inactive
- outcome [2]: inactive
- outcome [3]: inactive
- outcome [6]: inactive
- outcome [7]: inactive
- outcome [8]: inactive
- outcome [9]: inactive

SMILES: CC(C)CCCC(C)CCO (stereo not given)
- outcome [1]: inactive
- outcome [2]: inactive
- outcome [4]: inactive
- outcome [7]: inactive
- outcome [8]: inactive
- outcome [9]: inactive

SMILES: C=CCOC(=O)CC(C)C
- outcome [1]: inactive
- outcome [2]: inactive
- outcome [4]: inactive
- outcome [6]: inactive
- outcome [7]: inactive
- outcome [9]: inactive

SMILES: CCOCOCC
- outcome [1]: inactive
- outcome [2]: inactive
- outcome [3]: inactive
- outcome [4]: inactive
- outcome [7]: inactive
- outcome [8]: inactive
- outcome [9]: inactive

SMILES: C[Si](C)O[Si](C)C
- outcome [1]: inactive
- outcome [2]: inactive
- outcome [3]: inactive
- outcome [4]: inactive
- outcome [9]: inactive

SMILES: CC1=CCC2C(=O)OC(=O)C2C1 (stereo not given)
- outcome [1]: inactive
- outcome [2]: inactive
- outcome [3]: inactive
- outcome [9]: inactive

SMILES: F[Si-2](F)(F)(F)(F)F
- outcome [1]: inactive
- outcome [2]: inactive
- outcome [4]: inactive
- outcome [5]: inactive
- outcome [6]: inactive
- outcome [7]: inactive
- outcome [8]: inactive
- outcome [9]: inactive

SMILES: O=C1c2ccccc2C(=O)c2c(Cl)cccc21
- outcome [1]: inactive
- outcome [2]: inactive
- outcome [3]: inactive
- outcome [4]: inactive
- outcome [6]: inactive
- outcome [7]: inactive
- outcome [8]: inactive
- outcome [9]: inactive

SMILES: O=C(O)C(F)(F)C(F)(F)C(F)(F)C(F)(F)C(F)(F)C(F)(F)C(F)F
- outcome [1]: inactive
- outcome [2]: inactive
- outcome [3]: inactive
- outcome [4]: inactive
- outcome [6]: inactive
- outcome [7]: inactive
- outcome [8]: inactive
- outcome [9]: inactive

SMILES: CC1CCCCC1
- outcome [1]: inactive
- outcome [2]: inactive
- outcome [3]: inactive
- outcome [4]: inactive
- outcome [6]: inactive
- outcome [7]: inactive
- outcome [9]: inactive
